# Measurements: paper PMC7862700, “An all-to-all approach to the identification of sequence-specific readers for epigenetic DNA modifications on cytosine”
# What was measured:
# Assay in all cases: DAPPL (digital affinity profiling via proximity ligation, sequencing); 10 mM Tris-HCl pH 7.5, 50 mM NaCl, 1 mM DTT, 4% glycerol, room temperature, 30 min; GST-TFs on glutathione beads, 16-mer random dsDNA library, 0.1% formaldehyde crosslink after washing; high values mean tight binding
# ETV5 = ETV5 (Homo sapiens, UniProt P41161 1-510); conditions: protein: recombinant; tags: N-terminal GST; dsDNA, one strand shown
# Method in brief: (§1)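 Sequencing on an Illumina NextSeq500 followed washing, crosslinking with 0.1% formaldehyde, proximity ligation (BsaI/T4 ligase, 1 h, 37 °C) and PCR amplification of pools that had been incubated for 30 min at room temperature with 200 nmole of a random double-stranded 16-mer DNA library in Tris/NaCl/DTT/glycerol buffer. Each pool held DNA-barcoded human transcription factors, expressed in yeast as GST fusions and captured on glutathione beads, plus a tag-only sample. Binding signal is a hexamer's read frequency for a factor divided by its frequency in the tag-only sample.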
# HSF1 = HSF1 (Homo sapiens, UniProt Q00613 1-529); conditions: protein: recombinant; tags: N-terminal GST; chain copies: 3; dsDNA, one strand shown
# Method in brief: as §1
# ELF4 = ELF4 (Homo sapiens, UniProt Q99607 1-663); conditions: protein: recombinant; tags: N-terminal GST; dsDNA, one strand shown
# Method in brief: as §1
# ELK4 = biological target: T1, ELK4 (Homo sapiens, UniProt P28324-2 1-405); conditions: protein: recombinant; tags: N-terminal GST; dsDNA, one strand shown
# T1 sequence: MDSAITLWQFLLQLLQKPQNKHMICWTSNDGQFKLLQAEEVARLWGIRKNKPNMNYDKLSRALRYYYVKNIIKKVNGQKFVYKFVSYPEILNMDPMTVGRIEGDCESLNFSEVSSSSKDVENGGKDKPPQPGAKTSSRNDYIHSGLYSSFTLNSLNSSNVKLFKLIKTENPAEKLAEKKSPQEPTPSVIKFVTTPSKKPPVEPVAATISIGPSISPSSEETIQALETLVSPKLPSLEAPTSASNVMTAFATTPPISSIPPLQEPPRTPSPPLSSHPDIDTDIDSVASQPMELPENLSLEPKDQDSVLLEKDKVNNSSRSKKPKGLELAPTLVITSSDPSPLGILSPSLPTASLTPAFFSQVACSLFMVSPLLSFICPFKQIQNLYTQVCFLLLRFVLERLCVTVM
# Method in brief: as §1
# ETV2 = biological target: T2, ETV2 (Homo sapiens, UniProt O00321 1-342); conditions: protein: recombinant; tags: N-terminal GST; dsDNA, one strand shown
# T2 sequence: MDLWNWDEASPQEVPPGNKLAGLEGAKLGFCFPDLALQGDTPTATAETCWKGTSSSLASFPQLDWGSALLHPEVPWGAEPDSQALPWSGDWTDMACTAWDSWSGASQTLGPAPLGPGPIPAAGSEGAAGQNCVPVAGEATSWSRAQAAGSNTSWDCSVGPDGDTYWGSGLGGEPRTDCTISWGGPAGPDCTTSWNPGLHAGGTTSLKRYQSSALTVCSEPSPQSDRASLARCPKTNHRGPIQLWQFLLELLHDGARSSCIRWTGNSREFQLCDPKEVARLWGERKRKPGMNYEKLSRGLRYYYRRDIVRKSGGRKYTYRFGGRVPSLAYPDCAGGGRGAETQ
# Method in brief: as §1
# ELF3 = biological target: T3, ELF3 (Homo sapiens, UniProt P78545 1-371); conditions: protein: recombinant; tags: N-terminal GST; dsDNA, one strand shown
# T3 sequence: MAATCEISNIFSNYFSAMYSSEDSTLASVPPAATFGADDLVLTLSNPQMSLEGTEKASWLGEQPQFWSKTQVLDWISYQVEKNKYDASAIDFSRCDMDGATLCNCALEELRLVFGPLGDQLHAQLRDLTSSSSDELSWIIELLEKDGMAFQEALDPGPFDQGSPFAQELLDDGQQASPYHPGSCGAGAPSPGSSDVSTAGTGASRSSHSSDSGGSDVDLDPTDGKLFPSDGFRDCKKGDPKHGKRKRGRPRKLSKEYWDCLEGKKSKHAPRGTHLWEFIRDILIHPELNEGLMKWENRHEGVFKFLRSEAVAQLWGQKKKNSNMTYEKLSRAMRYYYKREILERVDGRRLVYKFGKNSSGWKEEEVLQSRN
# Method in brief: as §1
# ETV1 = ETV1 (Homo sapiens, UniProt P50549 1-477); conditions: protein: recombinant; tags: N-terminal GST; dsDNA, one strand shown
# Method in brief: as §1
# ERF = biological target: T4, ERF (Homo sapiens, UniProt P50548 1-548); conditions: protein: recombinant; tags: N-terminal GST; dsDNA, one strand shown
# T4 sequence: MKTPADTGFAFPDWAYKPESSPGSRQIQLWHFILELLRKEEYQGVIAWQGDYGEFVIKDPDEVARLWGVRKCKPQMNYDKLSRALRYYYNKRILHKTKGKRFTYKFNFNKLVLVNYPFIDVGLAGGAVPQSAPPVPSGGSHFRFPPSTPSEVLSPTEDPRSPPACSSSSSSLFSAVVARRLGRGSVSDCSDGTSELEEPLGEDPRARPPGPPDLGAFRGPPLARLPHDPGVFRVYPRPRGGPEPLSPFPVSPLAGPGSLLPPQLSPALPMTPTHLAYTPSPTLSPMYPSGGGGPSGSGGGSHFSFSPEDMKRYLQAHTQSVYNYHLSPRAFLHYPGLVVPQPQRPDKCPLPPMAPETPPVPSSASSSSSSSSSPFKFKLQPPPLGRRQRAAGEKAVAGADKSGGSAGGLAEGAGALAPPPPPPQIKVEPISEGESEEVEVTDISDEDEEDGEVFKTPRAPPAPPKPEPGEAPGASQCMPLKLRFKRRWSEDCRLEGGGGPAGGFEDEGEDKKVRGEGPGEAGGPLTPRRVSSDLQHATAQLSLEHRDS
# Method in brief: as §1
# ETV3L = biological target: T5, ETV3L (Homo sapiens, UniProt Q6ZN32 1-361); conditions: protein: recombinant; tags: N-terminal GST; dsDNA, one strand shown
# T5 sequence: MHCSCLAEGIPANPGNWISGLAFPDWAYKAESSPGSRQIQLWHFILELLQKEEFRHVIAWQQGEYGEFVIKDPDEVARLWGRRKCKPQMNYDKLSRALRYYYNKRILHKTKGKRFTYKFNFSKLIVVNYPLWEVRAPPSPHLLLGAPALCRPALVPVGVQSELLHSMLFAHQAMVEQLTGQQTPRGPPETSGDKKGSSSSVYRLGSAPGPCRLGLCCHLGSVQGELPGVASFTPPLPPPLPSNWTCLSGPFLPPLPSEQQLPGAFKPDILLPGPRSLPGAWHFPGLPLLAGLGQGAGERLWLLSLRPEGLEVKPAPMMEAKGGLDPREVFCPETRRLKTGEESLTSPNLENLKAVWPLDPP
# Method in brief: as §1
# ETS2 = biological target: T6, ETS2 (Homo sapiens, UniProt P15036 1-469); conditions: protein: recombinant; tags: N-terminal GST; dsDNA, one strand shown
# T6 sequence: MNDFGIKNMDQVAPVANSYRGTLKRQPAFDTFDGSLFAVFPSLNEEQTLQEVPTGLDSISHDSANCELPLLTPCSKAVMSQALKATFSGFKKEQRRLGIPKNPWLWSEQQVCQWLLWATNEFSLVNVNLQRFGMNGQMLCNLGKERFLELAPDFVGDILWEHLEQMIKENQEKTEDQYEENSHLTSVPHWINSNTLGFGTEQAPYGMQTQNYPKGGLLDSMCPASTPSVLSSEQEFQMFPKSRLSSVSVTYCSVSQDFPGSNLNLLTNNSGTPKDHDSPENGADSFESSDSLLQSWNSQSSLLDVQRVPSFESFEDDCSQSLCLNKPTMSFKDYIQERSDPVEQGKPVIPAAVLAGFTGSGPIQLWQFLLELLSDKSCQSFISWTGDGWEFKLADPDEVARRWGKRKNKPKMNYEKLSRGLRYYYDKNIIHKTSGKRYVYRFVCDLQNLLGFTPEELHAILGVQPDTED
# Method in brief: as §1
# SPDEF = biological target: T7, SPDEF (Homo sapiens, UniProt O95238 1-335); conditions: protein: recombinant; tags: N-terminal GST; dsDNA, one strand shown
# T7 sequence: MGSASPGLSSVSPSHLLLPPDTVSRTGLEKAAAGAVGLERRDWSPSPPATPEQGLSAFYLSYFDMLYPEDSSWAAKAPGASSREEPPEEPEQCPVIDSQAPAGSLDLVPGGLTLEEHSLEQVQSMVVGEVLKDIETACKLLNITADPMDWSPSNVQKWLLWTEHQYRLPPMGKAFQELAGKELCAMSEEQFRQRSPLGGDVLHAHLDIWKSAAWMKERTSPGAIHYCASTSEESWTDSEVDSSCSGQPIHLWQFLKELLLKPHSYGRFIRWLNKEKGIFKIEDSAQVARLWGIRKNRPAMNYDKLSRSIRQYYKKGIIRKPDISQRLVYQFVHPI
# Method in brief: as §1
# ETV7 = biological target: T8, ETV7 (Homo sapiens, UniProt Q9Y603 1-341); conditions: protein: recombinant; tags: N-terminal GST; dsDNA, one strand shown
# T8 sequence: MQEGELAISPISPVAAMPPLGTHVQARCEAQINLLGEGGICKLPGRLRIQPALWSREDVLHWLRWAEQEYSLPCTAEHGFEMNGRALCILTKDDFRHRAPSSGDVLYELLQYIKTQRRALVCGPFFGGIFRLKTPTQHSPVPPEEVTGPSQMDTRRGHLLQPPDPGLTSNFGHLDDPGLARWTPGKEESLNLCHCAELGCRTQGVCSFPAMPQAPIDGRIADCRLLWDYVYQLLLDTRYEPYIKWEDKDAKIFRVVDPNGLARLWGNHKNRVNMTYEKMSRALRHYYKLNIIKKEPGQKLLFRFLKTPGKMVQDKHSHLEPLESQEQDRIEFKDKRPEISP
# Method in brief: as §1
# ETV3 = biological target: T9, ETV3 (Homo sapiens, UniProt P41162-2 1-143); conditions: protein: recombinant; tags: N-terminal GST; dsDNA, one strand shown
# T9 sequence: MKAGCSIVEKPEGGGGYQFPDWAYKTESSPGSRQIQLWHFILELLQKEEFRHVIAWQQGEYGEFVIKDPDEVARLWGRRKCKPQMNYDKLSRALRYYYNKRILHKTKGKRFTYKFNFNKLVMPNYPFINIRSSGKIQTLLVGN
# Method in brief: as §1
# ETV6 = ETV6 (Homo sapiens, UniProt P41212 1-452); conditions: protein: recombinant; tags: N-terminal GST; dsDNA, one strand shown
# Method in brief: as §1
# Chain of ETV5 (P41161 whole entry, the tested form may be a part): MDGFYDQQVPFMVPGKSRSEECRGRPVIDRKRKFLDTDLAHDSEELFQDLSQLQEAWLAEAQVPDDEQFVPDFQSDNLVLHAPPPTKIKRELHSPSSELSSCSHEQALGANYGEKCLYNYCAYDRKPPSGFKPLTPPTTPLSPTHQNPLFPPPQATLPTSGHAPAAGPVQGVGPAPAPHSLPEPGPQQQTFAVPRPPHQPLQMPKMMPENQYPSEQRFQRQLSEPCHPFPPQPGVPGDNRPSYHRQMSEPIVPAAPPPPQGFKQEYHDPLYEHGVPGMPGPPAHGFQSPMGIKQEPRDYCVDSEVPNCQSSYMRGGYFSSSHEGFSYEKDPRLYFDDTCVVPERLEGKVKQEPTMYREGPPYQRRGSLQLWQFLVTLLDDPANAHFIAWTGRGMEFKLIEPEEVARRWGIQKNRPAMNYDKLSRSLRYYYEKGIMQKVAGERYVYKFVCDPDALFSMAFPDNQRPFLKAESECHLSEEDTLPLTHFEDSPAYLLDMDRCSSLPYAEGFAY
# Chain of ETV6 (P41212 whole entry): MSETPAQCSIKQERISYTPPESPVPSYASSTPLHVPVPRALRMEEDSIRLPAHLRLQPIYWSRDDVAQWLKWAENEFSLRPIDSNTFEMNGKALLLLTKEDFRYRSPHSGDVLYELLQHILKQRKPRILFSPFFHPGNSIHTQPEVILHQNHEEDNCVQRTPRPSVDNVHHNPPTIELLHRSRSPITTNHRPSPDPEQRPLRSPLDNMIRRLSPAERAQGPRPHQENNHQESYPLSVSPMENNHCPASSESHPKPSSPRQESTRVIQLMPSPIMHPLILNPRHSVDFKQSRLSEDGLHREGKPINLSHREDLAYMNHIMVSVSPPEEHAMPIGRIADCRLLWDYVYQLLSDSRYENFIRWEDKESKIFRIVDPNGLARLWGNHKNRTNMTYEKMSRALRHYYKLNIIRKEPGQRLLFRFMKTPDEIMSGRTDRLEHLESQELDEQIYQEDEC
# Chain of ELF4 (Q99607 whole entry): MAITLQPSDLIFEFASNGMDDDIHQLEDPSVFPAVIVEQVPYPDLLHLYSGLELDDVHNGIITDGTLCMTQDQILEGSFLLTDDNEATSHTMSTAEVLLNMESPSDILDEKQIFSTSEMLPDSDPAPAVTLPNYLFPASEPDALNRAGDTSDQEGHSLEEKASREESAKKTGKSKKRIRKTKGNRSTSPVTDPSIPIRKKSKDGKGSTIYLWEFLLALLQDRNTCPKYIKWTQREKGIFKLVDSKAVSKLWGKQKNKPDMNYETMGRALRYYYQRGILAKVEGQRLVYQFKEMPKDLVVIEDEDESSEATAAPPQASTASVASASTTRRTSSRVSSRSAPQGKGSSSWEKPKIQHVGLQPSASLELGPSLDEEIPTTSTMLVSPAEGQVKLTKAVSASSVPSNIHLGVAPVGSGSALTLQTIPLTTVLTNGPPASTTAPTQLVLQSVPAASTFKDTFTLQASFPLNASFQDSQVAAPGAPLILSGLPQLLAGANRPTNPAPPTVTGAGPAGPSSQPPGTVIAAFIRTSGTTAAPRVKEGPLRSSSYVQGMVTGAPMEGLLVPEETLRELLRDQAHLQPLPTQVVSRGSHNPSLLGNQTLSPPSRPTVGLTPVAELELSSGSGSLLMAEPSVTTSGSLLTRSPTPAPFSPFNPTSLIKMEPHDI
# Chain of ETV1 (P50549 whole entry): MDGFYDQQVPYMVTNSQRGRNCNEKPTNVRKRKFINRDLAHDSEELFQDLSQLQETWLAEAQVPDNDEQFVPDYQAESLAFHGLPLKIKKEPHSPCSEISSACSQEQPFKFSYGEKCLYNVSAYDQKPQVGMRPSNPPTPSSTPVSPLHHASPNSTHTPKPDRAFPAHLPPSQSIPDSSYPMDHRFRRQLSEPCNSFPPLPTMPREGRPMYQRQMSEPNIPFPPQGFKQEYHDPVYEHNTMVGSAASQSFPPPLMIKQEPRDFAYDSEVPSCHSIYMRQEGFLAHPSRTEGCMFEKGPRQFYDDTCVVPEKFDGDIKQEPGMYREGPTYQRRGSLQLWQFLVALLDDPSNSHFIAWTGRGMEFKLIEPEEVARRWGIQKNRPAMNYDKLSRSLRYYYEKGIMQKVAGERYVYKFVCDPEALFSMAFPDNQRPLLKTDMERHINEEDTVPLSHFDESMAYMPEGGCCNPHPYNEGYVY
# Chain of HSF1 (Q00613 whole entry): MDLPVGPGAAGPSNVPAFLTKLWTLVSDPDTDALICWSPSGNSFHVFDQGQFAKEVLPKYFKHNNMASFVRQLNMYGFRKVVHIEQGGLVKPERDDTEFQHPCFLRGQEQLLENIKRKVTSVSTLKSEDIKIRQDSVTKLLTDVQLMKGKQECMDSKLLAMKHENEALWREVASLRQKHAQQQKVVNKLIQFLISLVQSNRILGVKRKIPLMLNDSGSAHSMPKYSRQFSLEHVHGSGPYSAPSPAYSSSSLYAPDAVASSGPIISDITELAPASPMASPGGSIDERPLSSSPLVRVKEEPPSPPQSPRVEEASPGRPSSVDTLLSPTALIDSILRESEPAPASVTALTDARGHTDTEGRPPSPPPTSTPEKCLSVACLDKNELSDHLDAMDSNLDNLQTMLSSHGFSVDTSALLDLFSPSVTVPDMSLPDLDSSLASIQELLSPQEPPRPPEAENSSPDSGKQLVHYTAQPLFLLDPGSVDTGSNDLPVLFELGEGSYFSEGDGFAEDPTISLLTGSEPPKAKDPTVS
sequence,measurement,setting,value
CGAGTT,binding signal,ETV5,"1.1 fold enrichment (6-mer frequency, TF over GST control)"
same,binding signal,HSF1,"1.07 fold enrichment (6-mer frequency, TF over GST control)"
same,binding signal,ELF4,"1.06 fold enrichment (6-mer frequency, TF over GST control)"
same,binding signal,ELK4,"1.1 fold enrichment (6-mer frequency, TF over GST control)"
same,binding signal,ETV2,"1.11 fold enrichment (6-mer frequency, TF over GST control)"
same,binding signal,ELF3,"1.16 fold enrichment (6-mer frequency, TF over GST control)"
same,binding signal,ETV1,"1.04 fold enrichment (6-mer frequency, TF over GST control)"
same,binding signal,ERF,"1.08 fold enrichment (6-mer frequency, TF over GST control)"
same,binding signal,ETV3L,"1.16 fold enrichment (6-mer frequency, TF over GST control)"
same,binding signal,ETS2,"1.07 fold enrichment (6-mer frequency, TF over GST control)"
same,binding signal,SPDEF,"1.02 fold enrichment (6-mer frequency, TF over GST control)"
same,binding signal,ETV7,"1.08 fold enrichment (6-mer frequency, TF over GST control)"
same,binding signal,ETV3,"1.12 fold enrichment (6-mer frequency, TF over GST control)"
same,binding signal,ETV6,"1.13 fold enrichment (6-mer frequency, TF over GST control)"
